Source: PubChem BioAssay AID1694 (National Center for Advancing Translational Sciences (NCATS), 2009)
Inconclusive results are not listed. Entries that show only a call come without a potency. Active and inactive are the calls of the source. Calls come from the whole dose curve; as a rule, active = well fitted curve in the direction sought with a large enough effect; inconclusive = small, poorly fitted or top-dose-only effect, or another doubt; inactive = no such curve, though single readings can be large or run the other way.

Experiment: Confirmation Concentration-Response Assay for Inhibitors of Tau Fibril Formation, Total Fluorescence Counterscreen for Fluorescence Polarization
Details: Alexa594-tau K18 total fluorescence counterscreen, interference, tau K18 with P301L mutation; series mostly up to 100 µM
Text: NIH Molecular Libraries Probe Production Network [MLPCN] NIH Chemical Genomics Center [NCGC] MLPCN Grant: X01 MH083262-01 Assay Provider: Carlo Ballatore, University of Pennsylvania NCGC Assay Overview: The microtubule-associated protein tau is an abundant protein in the axons of neurons that stabilizes microtubules. With its ability to modulate microtubule dynamics, tau contributes directly or indirectly, to key structural and regulatory cellular functions. Particularly important is the influence tau exerts on axonal transport, which allows signaling molecules, trophic factors and other essential cellular constituents to travel along the axons. Under pathological conditions, tau becomes sequestered into insoluble aggregates called neurofibrillary tangles. This phenomenon is believed to have pathological consequences by promoting axonal transport deficits that ultimately lead to synaptic dysfunction and neuronal loss. To identify inhibitors of tau aggregation, a heparin-induced tau fibril formation assay was used that employed a recombinantly expressed fragment of tau, K18 (Q242-E372), bearing a P301L mutation (Gustke et al. 1994; Hong et al. 1998). […] Total fluorescence (555 nm excitation and 632 nm emission) was measured to identify fluorescent or absorbent compounds at this wavelength. Such compounds may be artifacts that interfere with the Alexa 594 Tau fluorescence polarization assay. Gustke, N., B. Trinczek, et al. (1994). "Domains of tau protein and interactions with microtubules." Biochemistry 33(32): 9511-22. Hong, M., V. Zhukareva, et al. (1998). "Mutation-specific functional impairments in distinct tau isoforms of hereditary FTDP-17." Science 282(5395): 1914-7. Li, W. and V. M. Lee (2006). "Characterization of two VQIXXK motifs for tau fibrillization in vitro." Biochemistry 45(51): 15692-701. von Bergen, M., S. Barghorn, et al. (2001). "Mutations of tau protein in frontotemporal dementia promote aggregation of paired helical filaments by enhancing local beta-structure." J Biol Chem 276(51): 48165-74.
For screening, 2 uL/well human K18 P301L (15 uM unlabeled and 0.24 uM Alexa 594-labeled tau final concentrations) in reagent buffer (100 mM sodium acetate pH 7) was dispensed into black solid 1536-well plates (Grenier) using a solenoid-based dispenser. Following transfer of 23 nL compound or DMSO vehicle by a pin tool, 2 uL/well heparin (20 uM final concentration) in reagent buffer was added and the plate centrifuged 15 s at 1000 RPM. Plates were incubated 6 hr at 37 C and then 1 uL/well ThT (30 uM final concentration) was added. After a 1 hr ambient incubation, the plates were read by an Envision (Perkin Elmer) to monitor Alexa 594 FP (555 nm excitation and 632 nm emission). Keywords: NIH Roadmap, MLPCN, MLI, MLSMR, NCGC, qHTS, tau, tauopathies, Alzheimer's disease, fibril, neurodegeneration, aggregation

| SMILES | Potency |
| --- | --- |
| Nc1c(-c2ccncc2)cc[nH]c1=O | inactive |
| COc1ccc(-n2nc(C(=O)O)c3csc(N)c3c2=O)cc1 | inactive |
| NC[C@@H](O)c1ccc(O)c(O)c1 | inactive |
| COC(=O)C1CCc2sc(NC(=O)Cc3ccccc3)c(C(=O)Nc3ccc(Cl)cc3)c21 (stereo not given) | inactive |
| COc1ccc2[nH]c(=O)c(CNc3cccc(C)c3)cc2c1 | inactive |
| Cc1cccc(NC(=O)c2c(NC(=O)c3ccccc3)sc3c2CCCC3)c1 | inactive |
| COc1cc(/C=N/N=C2/NC(=O)C(CC(=O)O)S2)ccc1OCc1ccc(Cl)cc1 (stereo not given) | inactive |
| COc1ncc(-c2ccccc2)cc1N | inactive |
| COC(=O)c1c(NC(=O)CCCOc2cccc(C)c2)sc2c1C(C(=O)OC)CC2 (stereo not given) | inactive |
| O=C(Cc1ccccc1)Nc1sc2c(c1C(=O)Nc1ccc(Cl)cc1)CCCC2 | inactive |
| COc1ccc2oc(-c3ccc(NC(=O)c4ccc(N5CCOCC5)c([N+](=O)[O-])c4)cc3)nc2c1 | inactive |
| COc1ccc2c(c1)c(CC(=O)Nc1ccc(C(C)=O)cc1)c(C)n2C(=O)c1ccc(Cl)cc1 | inactive |
| CCOC(=O)c1c(N)sc2c1CN(C)CC2 | inactive |
| COc1ccc2[nH]c(=O)c(CNc3ccccc3OC)cc2c1 | inactive |
| Cn1sc(NC(=O)c2ccccc2)nc1=O | inactive |
| CN(C)c1ccc(-c2cc[nH]c(=O)c2N)cc1 | inactive |
| O=C(Nc1cccc(-c2nc3ccccc3o2)c1)c1cc([N+](=O)[O-])ccc1N1CCOCC1 | inactive |
| COc1cccc(/C=C2/SC(=S)N(CC(=O)Nc3nnc(C)s3)C2=O)c1 | inactive |
| COC(=O)c1nn(-c2ccc(OC)cc2)c(=O)c2c(N)sc(C)c12 | inactive |
| COC(=O)C1CCc2sc(N)c(C(=O)OCc3ccccc3)c21 (stereo not given) | inactive |

| SMILES | Potency |
| --- | --- |
| CCOC(=O)c1nn(-c2ccccc2)c(=O)c2c(NC(=O)c3ccccc3)scc12 | inactive |
| O=C(Nc1ccccc1)Nc1ccccc1 | inactive |
| O=C(O)CN1C(=O)/C(=C/c2ccc(-c3cccc(Cl)c3)o2)SC1=S | inactive |
| CN(C)c1ccc(N2C(=O)CSC2=S)cc1 | inactive |
| O=C(NCCCO)Nc1ccc2nc(-c3ccco3)c(-c3ccco3)nc2c1 | 3.16 µM [quencher] (active) |
| CC(C)C(C)NC(=O)CSc1nc2scc(-c3ccco3)c2c(=O)n1-c1ccccc1 (stereo not given) | inactive |
| Cc1ccc(NC(=O)c2c(NC(=O)Cc3ccccc3)sc3c2CCCC3)cc1 | inactive |
| O=S(=O)(c1ccc(N=C2NN=C(c3cc(F)ccc3F)CS2)cc1)N1CCOCC1 | inactive |
| COc1ccc(NC(=O)C2CCN(S(=O)(=O)c3c(C)noc3/C=C/c3cccs3)CC2)cc1Cl | inactive |
| O=S(=O)(c1ccc(NC(=S)N/N=C/c2ccc(N3CCOCC3)cc2)cc1)N1CCOCC1 | inactive |
| COC(=O)c1c(N)sc2c1C(C(=O)OC)CC2 (stereo not given) | inactive |
| COc1ccc(CNC(=O)Cn2nc(C)n3cccc3c2=O)cc1 | inactive |
| Nc1c(-c2ccccc2)cc[nH]c1=O | inactive |
| CC(=O)Nc1sc(C)c2cnn(-c3ccccc3)c(=O)c12 | inactive |
| CCOC(=O)c1ccc(-n2nc(C(=O)OCC)c3csc(N)c3c2=O)cc1 | inactive |
| CCN(c1ccccc1)S(=O)(=O)c1nnc(NC(=O)C(C)(C)C)s1 | inactive |
| Nc1scc2c(CO)nn(-c3ccccc3)c(=O)c12 | inactive |
| Nc1nc2cc(S(=O)(=O)NC3=NCCCCC3)ccc2s1 | inactive |
| Cc1ccc(-c2ccc(/C=N/N=C3/NC(=O)C(CC(=O)O)S3)o2)c([N+](=O)[O-])c1 (stereo not given) | inactive |
| O=C(CSc1nc2scc(-c3ccco3)c2c(=O)n1-c1ccccc1)N1CCOCC1 | inactive |
